# Bioassay records (PubChem)
# Luciferase inh: Firefly luciferase inhibition profiling of diverse chemical library using quantitative high-throughput screening | Luciferin 4-monooxygenase (Photinus pyralis), P08659 | Potency, µM (titrated, usually from 115 µM), usual class: inhibitors | actives 2.5% (n = 76,000) | purified P. pyralis luciferase, luminescence, biochemical; further: nearly all actives have a fitted effect of over 65% in size
#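 Biochemical qHTS: compound (6-point titration) added to 10uM D-luciferin plus 10uM ATP in Tris acetate pH 7.5 buffer with Mg, Tween-20 and BSA, then purified enzyme at 10nM; light output imaged.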
# 3T3 cytotox: Cytotoxic Profiling in NIH 3T3 Cell Line of Diverse Libraries Using Quantitative High-Throughput Screening; NIH 3T3 viability, CellTiter-Glo ATP luminescence, 48-72 h; Potency, µM (highest dose often 96.7 µM), for inactives: at the highest dose activity change, negative = cytotoxicity, usual class: inhibitors; actives 4.3% (n = 94,000); AID 1345082, 2018; further: nearly all actives have a fitted effect of over 55% in size
#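 Luminescent ATP readout (CellTiter-Glo, 10 min RT) after 48 or 72 hr compound exposure of NIH 3T3 cells seeded at 400 cells/well in 1536-well format; quantitative HTS.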
# NPR1 antag: Natriuretic polypeptide receptor (hNpr1) antagonism - Primary qHTS; actives 1.6% (n = 76,000); Potency, µM (highest dose often 46.3 µM), for the others: top-dose activity change, negative = inhibition, actives largely listed as inhibitors; Atrial natriuretic peptide receptor 1 (Homo sapiens), P16066; HEK293 hNpr1 GloSensor cGMP, ANP-stimulated luminescence; calls by dose curve; further: nearly all actives have a fitted effect of over 60% in size
# Target sequence (P16066 whole entry, looked up): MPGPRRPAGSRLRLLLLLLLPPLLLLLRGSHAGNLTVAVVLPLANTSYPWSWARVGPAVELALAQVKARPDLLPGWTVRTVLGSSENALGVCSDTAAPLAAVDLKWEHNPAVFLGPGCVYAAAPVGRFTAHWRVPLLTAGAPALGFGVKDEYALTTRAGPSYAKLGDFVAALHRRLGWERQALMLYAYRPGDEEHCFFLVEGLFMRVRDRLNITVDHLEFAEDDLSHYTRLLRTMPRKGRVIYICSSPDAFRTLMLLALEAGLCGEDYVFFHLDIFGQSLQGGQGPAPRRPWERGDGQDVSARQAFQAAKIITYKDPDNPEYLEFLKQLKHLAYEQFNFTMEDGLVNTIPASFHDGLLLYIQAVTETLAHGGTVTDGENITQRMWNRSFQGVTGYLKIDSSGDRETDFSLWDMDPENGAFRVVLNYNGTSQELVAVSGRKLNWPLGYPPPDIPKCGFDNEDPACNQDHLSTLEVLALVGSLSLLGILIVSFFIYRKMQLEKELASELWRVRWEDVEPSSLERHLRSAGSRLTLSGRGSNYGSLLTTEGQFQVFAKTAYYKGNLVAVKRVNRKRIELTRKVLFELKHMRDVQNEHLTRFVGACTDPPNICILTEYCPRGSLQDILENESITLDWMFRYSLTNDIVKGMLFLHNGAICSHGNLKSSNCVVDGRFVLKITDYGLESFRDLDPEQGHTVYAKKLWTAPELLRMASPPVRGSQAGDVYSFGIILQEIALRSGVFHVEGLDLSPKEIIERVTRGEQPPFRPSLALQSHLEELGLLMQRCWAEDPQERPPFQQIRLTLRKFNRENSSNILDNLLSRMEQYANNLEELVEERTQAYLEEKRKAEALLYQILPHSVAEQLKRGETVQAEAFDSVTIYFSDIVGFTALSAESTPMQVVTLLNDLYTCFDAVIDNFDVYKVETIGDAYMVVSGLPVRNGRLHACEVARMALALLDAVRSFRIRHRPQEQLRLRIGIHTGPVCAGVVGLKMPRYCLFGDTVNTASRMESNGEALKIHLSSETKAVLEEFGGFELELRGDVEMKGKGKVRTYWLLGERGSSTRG
#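 HEK293 cells stably expressing human Npr1 and cGMP GloSensor pGS-40F, loaded 2 h with 2% GloSensor reagent, given compound 30 min at room temperature. Luminescence read before and 20 min after 0.1 nM hNppA.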
# GPT2 inhibitor: Primary qHTS assay for inhibitors of Glutamate pyruvate transaminase 2 (GPT2); Alanine aminotransferase 2 (Homo sapiens), Q8TD30; Recombinant GPT2, coupled pyruvate oxidase/HRP Amplex Red fluorescence; Potency, µM (top dose mostly 57.7 µM), for inactives: at the top dose activity change, negative = inhibition, actives largely listed as inhibitors; actives 0.25% (n = 100,000); AID 1671188, 2021; further: nearly all actives have a fitted effect of over 60% in size
#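 Fluorescence read-out: pyruvate from GPT2 turnover coupled to pyruvate oxidase, HRP and Amplex Red (0.2mM ThPP, 0.2U/mL PO and HRP, 50uM Amplex final). Substrates 250uM a-KG, 2mM L-alanine; enzyme 10ng/uL; 30 min RT.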
# HEK293 tox: Cytotoxic Profiling in HEK 293 Cell Line of Diverse Libraries Using Quantitative High-Throughput Screening | HEK 293 viability, ATP luminescence (CellTiter-Glo), 48-72 h | Potency, µM (series often up to 115 µM), without a hit: at the highest dose activity change, negative = cytotoxicity, actives largely listed as inhibitors | actives 6.6% (n = 94,000); further: nearly all actives have a fitted effect of over 60% in size
#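 Cytotoxicity was scored by loss of ATP-coupled luminescence (CellTiter-Glo) in HEK 293 cells. Compound treatment ran 48 or 72 hr at 37 degree Celsius, 5% CO2, 95% humidity.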
# Starred values were filed as active, the others as inactive; i = inactive; ? = inconclusive; · = no result given; [ ] = remark or other dose. Hits are enriched below; roughly 10% of the tested compounds scored in any of these assays. Unless noted, the call rests on the fitted dose curve; in most records, active means well fitted curve in the direction sought with a large enough effect; inconclusive means small, poorly fitted or top-dose-only effect, or another doubt; inactive means no such curve, though single readings can be large; an effect the other way counts as inactive or inconclusive. On the % scale 0 is the no-effect control and ±100 the full control effect; potency means the concentration at half of the fitted maximal effect.
SMILES,Luciferase inh,3T3 cytotox,NPR1 antag,GPT2 inhibitor,HEK293 tox
CC(C)c1ccc(CNC(=O)c2cc3n(n2)CC(c2ccc4c(c2)OCO4)OC3)cc1 (centres undefined),i,?,-18.7%,-9.4%,39.8µM*
CCOc1ccc(C2Cn3nnc(-c4nc(-c5ccccc5)no4)c3CO2)cc1 (centres undefined),8.91µM*,-1.6%,-17.0%,i,-3.9%
COc1ccc(-c2cc(C(=O)N3CCOC(c4ccc(F)cc4)C3)[nH]n2)cc1 (centres undefined),i,?,-26.7%,-7.5%,?
Cc1noc(-c2ccc(OC(F)(F)F)cc2)c1C(=O)NCCC(c1ccccc1)c1ccccc1,i,?,-11.6%,?,35.5µM*
Cc1nc2c(c(-c3ccc(Cl)cc3)n1)CCN(C(=O)C1CCCC1)CC2,i,?,-6.8%,i,-20.7%
CC(C)C[C@@H]1N[C@H](C(=O)NCc2ccccc2)Cc2c[nH]c3cccc1c23,i,31.6µM*,-17.8%[70.6 µM],-15.0%[88.5 µM],35.5µM*
Cc1cccc(CNC(=O)c2c(C)noc2-c2ccccc2Cl)c1,i,?,-3.0%,-8.5%,?
CN(Cc1cccc(C(F)(F)F)c1)S(=O)(=O)c1cccs1,i,?,-20.5%[70.6 µM],i,89.1µM*
O=C(NC1CCN(c2nccc(Nc3ccccc3F)n2)CC1)c1ccccc1,·,?,·,i,?
CCOc1ccc2c(n1)CCN(C(=O)c1cc(C)nn1C)C2,i,-2.0%,-3.1%,i,i
O=C(NCc1ccc2c(c1)OCO2)c1cnc2c(c1)N(Cc1ccccc1)CCC2,i,50.1µM*,4.4%[70.6 µM],i,?
Cc1ccc(S(=O)(=O)OCC(=O)Nc2ccc(C(=O)O)c(O)c2)cc1,·,·,·,3.0%,·
O[C@@H]1C[C@@H](c2nc(-c3ccccc3)no2)N(Cc2ccc(F)cc2)C1,i,?,0.6%[70.6 µM],3.2%[88.5 µM],-27.9%[172 µM]
CNC(=O)[C@@H]1C[C@H](Oc2cccnc2)CN1C(=O)c1ccc(OC)nc1OC,i,i,4.4%,i,2.6%
COc1cccc(CN2Cc3nc(-c4ccccc4)ccc3OCC2=O)c1,i,?,-14.5%[70.6 µM],-29.4%[88.5 µM],79.4µM*
COc1ncccc1Nc1cnc2ccc(-c3ccc(F)cc3)nn12,i,?,-2.2%[70.6 µM],?,?
C[C@]12C=CC(=O)C=C1CC[C@@H]1C2=CC[C@]2(C)[C@@H](C(=O)CN3CCN(c4cc(N5CCCC5)nc(N5CCCC5)n4)CC3)CC[C@@H]12,·,·,·,0.708µM*,·
O=C(Nc1cccc(Cl)c1)C1CCCN(Cc2cccc(-c3ccc(F)cc3F)c2)C1 (centres undefined),·,?,·,-2.2%,?
O=C(NCc1ccccc1)c1ccccc1OC1CN(Cc2cccc(F)c2)C1,i,?,-16.2%,i,28.2µM*
CN(C)c1cc(N2CCCC(NC(=O)Cc3ccccc3)C2)ncn1 (centres undefined),i,-7.8%,3.0%,?,-6.4%
CC1(COc2ccc(-c3nc(COc4ccccc4)no3)cn2)CCCNC1 (centres undefined),35.5µM*,?,?,i,?
O=C(NCC1CCCCCC1)C1CCCN(c2nccc(Nc3ccccc3F)n2)C1 (centres undefined),·,?,·,-14.2%,28.2µM*
COc1ccccc1Nc1ccnc(N2CCN(C(=O)c3ccccc3F)CC2)n1,·,?,·,-7.2%,44.7µM*
O=C(CC1C(=O)NCCN1Cc1cccc(Oc2ccccc2)c1)NCc1ccco1 (centres undefined),i,?,6.3%,2.8%,25.1µM*
CC1(C(=O)O)CCCC2(C)C1CCC13CC(CCC21)C1(CO)OC31 (centres undefined),·,·,·,0.6%[27.3 µM],·
SMILES,Luciferase inh,3T3 cytotox,NPR1 antag,GPT2 inhibitor,HEK293 tox
O=C(C[C@H]1NC(=O)c2ccccc2NC1=O)Nc1ccc(Cn2cncn2)cc1,i,i,-1.8%,i,11.8%
COc1ccccc1CN1CC(c2noc(-c3sccc3C)n2)CC1=O (centres undefined),i,?,7.8%,i,39.8µM*
COc1ccc(C(=O)N2CCC(c3noc(COc4ccc(F)cc4)n3)CC2)cn1,i,?,?,-7.7%,?
COc1ccccc1-c1cccc(CN2CCCC(C(=O)NCCc3ccc(F)cc3)C2)c1 (centres undefined),·,31.6µM*,·,-1.3%,?
COc1ccc(Nc2ccc3c(n2)CN(Cc2ccccc2F)C(=O)CO3)cc1,i,?,?,-20.5%[88.5 µM],63.1µM*
O=C(c1ccc(-c2cccc(O)c2)nc1)N1CCC(CCc2ccccc2)CC1,i,?,?,-3.2%,?
O=C(Cc1cccnc1)N1CCCC(c2ccccc2)(c2ccccc2)C1,i,-15.6%,-3.9%,-4.2%[11.5 µM],44.7µM*
COCc1cc(C[C@@H]2CC[C@H](O)[C@@H](CNCc3ccc(Cl)cc3)O2)no1,i,-12.9%[174 µM],-2.5%[70.6 µM],0.5%[88.5 µM],-0.8%[172 µM]
COCCN1C(=O)CCC2(CNC(=O)Cc3c(C)noc3C)CCCC=C12 (centres undefined),i,i,6.5%,i,i
COCCn1cnc2ccc(-c3cccc(O)c3)nc2c1=O,i,22.4µM*,2.2%[70.6 µM],i,-21.2%[172 µM]
Cc1nn(-c2ccc(C(F)(F)F)cc2)c(C)c1[C@@H]1C=C[C@@H](NC(=O)COCC(=O)O)C1,i,-1.4%,6.0%,1.5%,-1.2%
CCC(=O)N1CCCN(Cc2ccc3c(c2)OCO3)c2ccccc21,i,?,-1.6%,i,44.7µM*
CC1(CNc2ccccc2)COc2ccc(C(=O)Nc3ccc4[nH]ccc4c3)cc2N1 (centres undefined),10µM*,39.8µM*,-27.8%[70.6 µM],-5.6%[88.5 µM],?
CC(C)CCN1CCc2c(n(CCOc3ccccc3)n(-c3ccccc3)c2=O)C1,i,100µM*,-28.8%[70.6 µM],i,?
O=C1[C@H]2CN(Cc3ccc(F)c(F)c3)C[C@H]2C(=O)N1Cc1ccc2c(c1)OCO2,i,-26.3%,4.8%,-6.0%,-29.5%
